Many of the other results were omitted from the sample, so hits are more common in it than they were.
Bead autofluor: flagged as autofluorescent in microsphere protease counterscreen | compound autofluorescence counterscreen, microsphere flow cytometry; hits give high values | fluorescence intensity (no concentration beside the values) | actives 3.1% (n = 360,000) | AID 624483; in the data active = fluorescence intensity above about 16000; inconclusive = no clear call, values can overlap the other calls
TcdB inh: inhibitors of Clostridioides difficile toxin B glycohydrolase; AID 652162; inhibition, % at 9.99 µM; TcdB glycohydrolase enzymatic assay, plate reader; actives 0.24% (n = 350,000); in the data active = inhibition above about 10%
BoNT A protease: inhibitors of Botulinum neurotoxin A light chain protease; inhibition, % at 10 µM; multiplex microsphere protease substrate cleavage, flow cytometry; actives 0.17% (n = 360,000); AID 588499; also: plate controls were buffer without enzyme for full effect and enzyme alone for no effect
Anthrax LF prot: blocks Bacillus anthracis lethal factor protease | P15917 | multiplex microsphere protease cleavage assay, LF | inhibition, % at 10 µM | actives 0.12% (n = 360,000); also: plate controls were buffer without enzyme for full effect and enzyme alone for no effect
BoNT F protease: BoNT F light chain protease inhibition | actives 0.22% (n = 360,000) | inhibition, % at 10 µM | AID 588497 | Multiplex microsphere protease cleavage assay, flow cytometry; in the data active = inhibition above about 35%, passing the limit was not always enough; inconclusive = no clear call, values can overlap the other calls; also: plate controls were buffer without enzyme for full effect and enzyme alone for no effect
An asterisk follows results filed as active; ? = inconclusive; / = no result shown. Rule as the data show it, unless noted: active = inhibition above about 30%; inconclusive = no clear call, values can overlap the other calls; inactive = below that.

SMILES	Bead autofluor	TcdB inh	BoNT A protease	Anthrax LF prot	BoNT F protease
CN(C)CCCN1C(=O)c2oc3ccccc3c(=O)c2C1c1cccs1 (stereo unspecified)	18317*	/	8	-9	7
C[C@H]1CCCCO[C@H](CN(C)Cc2ccc3c(c2)OCO3)[C@@H](C)CN([C@@H](C)CO)C(=O)c2cc(NC(=O)CCC(F)(F)F)ccc2O1	/	-3	/	/	/
CS(=O)(=O)Nc1ccc(C(=O)N2CCCCC2)cc1	6656	1	0	-1	-4
CCOC(=O)c1ccc(-c2cccc(C(F)(F)F)c2)nc1C	22705*	/	1	-2	-3
CCn1c(SCC(=O)NCCc2ccc(Cl)cc2)nnc1-c1cccs1	4913	/	-2	-3	-24
C[C@@H]1CN([C@H](C)CO)C(=O)c2cc(NC(=O)C3CC3)ccc2O[C@H]1CN(C)Cc1ccncc1	/	-8	/	/	/
O=C(NC[C@@H]1[C@@H](c2ccccc2)[C@@H](CO)N1Cc1ccccc1)c1ccccn1	/	0	/	/	/
O=C(CCCN1C(=O)c2ccccc2C1=O)Nc1ccc(S(=O)(=O)N2CCOCC2)cc1	24200*	/	?	-5	-7
Cc1ccc(S(=O)(=O)NCCN=C(CN2CCCC2)NS(=O)(=O)c2ccc(C)cc2)cc1	24857*	/	?	-8	-5
Cc1ccc(S(=O)(=O)N(CC(=O)Nc2cccc([N+](=O)[O-])c2)C(=O)N2CCN(C)CC2)cc1	16418*	3	-45	-13	-76
C/C=C/c1cnc2c(c1)C(=O)N([C@H](C)CO)C[C@@H](C)[C@H](CN(C)C(=O)c1ccc3c(c1)OCO3)O2	/	-1	/	/	/
Cc1ccc(/C(O)=C2\C(=O)C(=O)N(CCN(C)C)C2c2ccccc2F)cc1 (stereo unspecified)	20048*	/	?	-6	0
Cc1cccc(C)c1Nc1n[nH]c(=S)s1	3341	3	0	-9	-2
Cc1noc(C)c1NC(=O)Nc1ccc2c(c1)C(=O)N([C@@H](C)CO)C[C@@H](C)[C@@H](CN(C)Cc1ccc(C(F)(F)F)cc1)O2	/	0	/	/	/
CCc1ccc(CNCCSc2nnnn2C)cc1	23525*	/	-1	-1	-6
C[C@@H]1CN([C@@H](C)CO)S(=O)(=O)c2ccc(C3=CCCCC3)cc2O[C@@H]1CN(C)S(=O)(=O)c1ccc(F)cc1	/	1	/	/	/
COc1cccc(NC(=O)C(C)C)c1	3571	0	0	-1	4
COC(=O)CSc1nnc(SCc2ccc(OC)cc2)s1	9828	/	0	3	7
Cc1ccc(/C=N/NC(=O)CSc2nnc(-c3ccccc3)n2-c2ccc(Cl)cc2)o1	2211	0	0	-1	0
Cc1cccc(C)c1NC(=O)CSCCO	7039	0	0	-2	-2
CCOc1ccc(-c2cc(C(=O)NCCCN3CCN(CC)CC3)c3ccccc3n2)cc1	21315*	/	?	0	-4
O=C(O)C1CC=CCC1C(=O)NCc1ccc2c(c1)OCO2 (stereo unspecified)	23458*	/	-2	1	-4
COc1ccc(C(=O)ON=C2CCN(c3ccc([N+](=O)[O-])cc3)CC2)cc1	5549	/	1	-7	0
CCCOc1cc(C)c(S(=O)(=O)NCCOC)cc1C	21763*	/	-7	-1	-7
O=C(NCCN1CCN(C(=O)c2cccs2)CC1)c1cccs1	22034*	/	0	0	0
SMILES	Bead autofluor	TcdB inh	BoNT A protease	Anthrax LF prot	BoNT F protease
COCc1nnc(NC(=O)CCSc2ccccc2)s1	20338*	/	?	-3	0
COC(=O)c1cccc(NC(=O)/C(=C\c2ccccc2)NC(=O)c2ccccc2Cl)c1	9655	/	0	-5	-1
O=C(CN1C(=O)CCSc2ccccc21)Nc1ccccc1	11204	/	-1	-1	-7
CCOC(=O)C1CCCN(CCC(C)c2ccccc2)C1 (stereo unspecified)	21853*	1	6	0	8
CCN1/C(=C/c2ccc3cccc(C)c3[n+]2CC)Sc2ccccc21	8752	/	79*	18	-18
O=C(NCCCCNC(=O)c1ccc(Br)s1)c1ccc(Br)s1	20047*	/	?	0	-1
Cc1cc(C(=O)CSc2n[nH]c(N)n2)c(C)n1-c1ccccc1	16214*	/	1	-1	3
COc1ccc(C)cc1NC(=O)COC(C)=O	16638*	/	0	-2	-2
COc1cc(C(=O)NC2=NCCS2)ccc1OCc1c(C)noc1C	20499*	/	?	0	-6
CCCn1c(=O)c(F)cn(Cc2ccc(OC)c([N+](=O)[O-])c2)c1=O	21734*	/	2	2	3
CC(=O)c1cccc(NC(=O)c2ccc(Br)o2)c1	10816	/	0	0	-2
CCOC(=O)N1CCN(C(=O)C(=O)c2cn(CC(=O)N3CCCCCC3)c3ccccc23)CC1	8734	2	16	26	13
CCCS(=O)(=O)Nc1c(C(=O)OC)[nH]c2ccccc12	9844	/	0	-2	2
CCCNC(=O)C[C@H]1CC[C@H]2[C@@H](COc3ccc(NC(=O)NC(C)C)cc3C(=O)N2C)O1	/	0	/	/	/
Cc1[nH]n(-c2ccccc2)c(=O)c1N=Nc1cccc(Cl)c1	3809	2	-3	4	-15
O=C(C[C@@H]1C=C[C@H](NC(=O)c2ccc(F)cc2)[C@@H](CO)O1)NCCc1ccncc1	/	0	/	/	/
CCc1ccc(C(C)NC(=O)Cn2cnc3c(=O)n(C)c(=O)n(C)c32)cc1 (stereo unspecified)	16189*	1	0	-1	0
O=C(c1cccc(Cl)c1)c1nn(-c2ccccc2)c(=O)cc1C(F)(F)F	2627	/	1	-1	-11
O=C(c1cccc(Cl)c1Cl)N1CCN(c2ccccn2)CC1	16331*	/	?	-2	-1
C[C@H]1CN([C@@H](C)CO)C(=O)Cc2cc(NS(C)(=O)=O)ccc2O[C@@H]1CN(C)C(=O)Nc1ccccc1	/	1	/	/	/
CC(C)OC(=O)CSc1nnc(-c2ccccn2)n1C	17273*	/	-1	-4	-6
Cc1cc(C(C)(C)C)cc(S(=O)(=O)Nc2ccc(O)c(C(=O)O)c2)c1C	20140*	/	?	0	3
CCn1c(=O)c(C(=O)NCc2ccccc2)c(O)c2ccccc21	3293	0	-1	48*	7
CCC(=O)N(C)C[C@H]1Oc2cc(C#CC3(O)CCCC3)ccc2S(=O)(=O)N([C@H](C)CO)C[C@@H]1C	/	-1	/	/	/
CN1C[C@H]2[C@@H](c3ccccc31)[C@@H](CO)N2S(=O)(=O)c1ccccc1	/	0	/	/	/
COc1ccc(C(N)=O)cc1N	20559*	2	4	-3	5
